“And” between values parts separate entries of the source, which are not always exact repeats. Equal entries are not always repeated. Inconclusive results are not listed. The source made the active and inactive calls. Unless noted, how the calls were made is not given here.
Key:
[1] = qHTS Assay for Identifying Gametocytocidal Compounds (AID 743244; active means well fitted curve in the direction sought with a large enough effect; an effect the other way counts as inactive or inconclusive;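 further: on the % scale 0 is the no-effect control and ±100 the full control effect; actives lower the fluorescent signal which means gametocytes are killed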); conditions: P. falciparum 3D7 stage III-V gametocytes, alamarBlue, 72 h; max response: stronger effect = lower value
Outline: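 Viability read-out was resazurin reduction (alamarBlue, 24 h) measured at Ex 525/Em 598 nm. Beforehand, late-stage (III-V) 3D7 P. falciparum gametocytes at 20,000 cells/well were incubated with compound 72 h at 37C under 5% CO2.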

[2] = qHTS profiling for inhibitors of Plasmodium falciparum (3D7) proliferation (AID 743322);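 further: infected erythrocytes exposed to compound for 72 h before lysis; 100% = DMSO vehicle wells and 0% = 0.29 µM artemisinin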; conditions: P. falciparum 3D7 proliferation; at 28.7 µM (top of the series) unless noted
Outline: (§1)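 Erythrocytes infected with P. falciparum (0.3% parasitemia, 2.5% hematocrit) incubated with compounds 72 h at 37 C, 5% CO2. Lysis with saponin/Triton buffer containing SYBR Green I, overnight at room temperature in the dark; DNA fluorescence (485/535 nm) normalised to 0.29 uM artemisinin and DMSO.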

[3] = qHTS profiling for inhibitors of Plasmodium falciparum (HB3) proliferation (AID 743324; active means well fitted curve in the direction sought with a large enough effect; an effect the other way counts as inactive or inconclusive;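 further: 100% = DMSO vehicle wells and 0% = artemisinin-treated control wells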); conditions: Plasmodium falciparum HB3 blood-stage proliferation; at 28.7 µM (top of the series) unless noted
Outline: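 P. falciparum HB3 grown in erythrocytes (0.3% parasitemia, 2.5% hematocrit final) with compound for 72 h at 37 C, 5% CO2. Parasite DNA detected by SYBR Green after saponin/triton lysis overnight; normalized to 0.29 uM artemisinin and DMSO.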

[4] = qHTS profiling of the MIPE4 collection as inhibitors of Plasmodium falciparum (3D7) proliferation (AID 743344);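 further: scaled between DMSO vehicle wells and 0.29 µM artemisinin as full inhibition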; conditions: P. falciparum 3D7 in erythrocytes, SYBR Green DNA fluorescence, 72 h; at 28.5 µM (top of the series) unless noted
Outline: as §1

[5] = qHTS profiling of the MIPE4 collection as inhibitors of Plasmodium falciparum (DD2) proliferation (Rep 2) (AID 743346); conditions: P. falciparum Dd2 in erythrocytes, SYBR Green DNA, 72 h; at 28.5 µM (top of the series) unless noted
Outline: as §1

[6] = qHTS profiling for inhibitors of Plasmodium falciparum (DD2) proliferation (AID 743323); conditions: lower = more inhibition; at 28.7 µM (top of the series) unless noted
Outline: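 P. falciparum Dd2-infected erythrocytes (0.3% parasitemia, 2.5% hematocrit) exposed 72 h at 37 C, 5% CO2. Lysis with SYBR Green, overnight at room temperature, fluorescence 485/535 nm; normalized to 0.29 uM artemisinin and DMSO.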

[7] = qHTS profiling of the MIPE4 collection as inhibitors of Plasmodium falciparum (DD2) proliferation (AID 743345); conditions: P. falciparum Dd2 in erythrocytes, SYBR Green DNA, 72 h; at 28.5 µM (top of the series) unless noted
Outline: as §1

[8] = qHTS assay for cell viability of HEK293 cells (AID 743288; active means well fitted curve in the direction sought with a large enough effect; an effect the other way counts as inactive or inconclusive; further: potency means the concentration at half of the fitted maximal effect; nearly all actives have a fitted effect of over 50% in size); conditions: ATP luminescence (CellTiter-Glo), 18 h; max response: stronger effect = lower value
Outline: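 HEK293 parental, 2,000 cells/well; ≥5 h pre-incubation 37 C; pintool compound addition; 18 h, 37 C; CellTiter-Glo 30 min RT; luminescence read.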

[9] = qHTS assay for cell viability of the p53RE-bla HCT-116 cell line (AID 743292; active means well fitted curve in the direction sought with a large enough effect; an effect the other way counts as inactive or inconclusive; further: potency means the concentration at half of the fitted maximal effect; nearly all actives have a fitted effect of over 55% in size)
Outline: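 Readout: CellTiter-Glo luminescence after 30 min RT. Treatment: compounds in DMSO, 16 h, 37 C. Cells: CellSensor p53RE-bla HCT-116, 4,000/well, preincubated 5 h.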

For `O=c1[nH]c(-c2ccc(C(F)(F)F)cc2)nc2c1CSCC2`, the max response [1] was 12% (inactive), the remaining parasite growth % (stronger effect = lower value) [2] was 106% and the remaining proliferation (% of control), lower = more inhibition [3] was 29.8%. The parasite growth, % of DMSO control [4] was 74.2% and the parasite growth, % of control (lower = inhibition) [5] was 74.7%.

`Cc1cc(-c2nnc3n2CCCCC3)c(C)n1-c1ccc(F)cc1` showed a remaining parasite growth % (stronger effect = lower value) [2] of 7.99%, an activity, percent of control [6] of 9.31% and a remaining proliferation (% of control), lower = more inhibition [3] of 0.91%.

In the case of `COc1ccc(-c2ccc3c(N4CCOC[C@H]4C)nc(N4CCOC[C@H]4C)nc3n2)cc1CO`, the remaining parasite growth % (stronger effect = lower value) [2] is reported as 15.5%, the activity, percent of control [6] is reported as 19.8% and the remaining proliferation (% of control), lower = more inhibition [3] is reported as 10.7%. The parasite growth, % of DMSO control [4] was 6.01% and the parasite growth remaining, % of DMSO control (lower = more inhibition) [7] was 9.32%.

For `Cc1cc(Nc2nc(N[C@@H](C)c3ncc(F)cn3)ncc2Cl)n[nH]1`, the max response [1] was 8.89% (inactive), the remaining parasite growth % (stronger effect = lower value) [2] was 108% and the remaining proliferation (% of control), lower = more inhibition [3] was 101%. For the same molecule, the parasite growth, % of DMSO control [4] was 6.82%, the parasite growth remaining, % of DMSO control (lower = more inhibition) [7] was 8.04% and the parasite growth, % of control (lower = inhibition) [5] was 21.5%.

With `C[C@]1(c2nc3c(C(N)=O)cccc3[nH]2)CCCN1` the max response [1] was 20.1% (inactive), the remaining parasite growth % (stronger effect = lower value) [2] was 93.1% and the remaining proliferation (% of control), lower = more inhibition [3] was 94%. It also gave a parasite growth, % of DMSO control [4] of 88.7%, a parasite growth remaining, % of DMSO control (lower = more inhibition) [7] of 94.9% and a parasite growth, % of control (lower = inhibition) [5] of 85.5%.

With `Cc1c(CCOc2ccc(C(=O)O)cc2)c2cc(Cl)ccc2n1C(c1ccccc1)c1ccccc1` the max response [1] was 6.58% (inactive), the remaining parasite growth % (stronger effect = lower value) [2] was 84.7% and the remaining proliferation (% of control), lower = more inhibition [3] was 23.4%. For the same molecule, the parasite growth, % of DMSO control [4] was 30.6% and the parasite growth remaining, % of DMSO control (lower = more inhibition) [7] was 70.3%.

In the case of `O=C(C1CC1)N1CC[C@@H](Cn2c(-c3ccc(-c4ccc5occc5c4)cc3)nc3cnccc32)C1`, the max response [1] is reported as -18.8% (inactive), the remaining parasite growth % (stronger effect = lower value) [2] is reported as 74.3% and the remaining proliferation (% of control), lower = more inhibition [3] is reported as 55.2%. The parasite growth, % of DMSO control [4] was 35%, the parasite growth remaining, % of DMSO control (lower = more inhibition) [7] was 78.6% and the parasite growth, % of control (lower = inhibition) [5] was 46.6%.

In the case of `Cc1cc2c(C(C)C)c(O)c(O)c(C=O)c2c(O)c1-c1c(C)cc2c(C(C)C)c(O)c(O)c(C=O)c2c1O`, the Potency [8] is reported as 35.5 µM (active), the Potency [9] is reported as 12.6 µM (active) and the remaining parasite growth % (stronger effect = lower value) [2] is reported as 5.05% and 5.11%. For the same molecule, the activity, percent of control [6] was 13.9% and 10.5%, the remaining proliferation (% of control), lower = more inhibition [3] was -0.222% and 1.83% and the parasite growth, % of DMSO control [4] was 8.6%. For the same molecule, the parasite growth remaining, % of DMSO control (lower = more inhibition) [7] was 15%.

With `COc1cc(Oc2ccnc3cc(OC)c(OC)cc23)ccc1NC(=O)NC(C)c1nccs1` (configuration not stated) the max response [1] was 6.55% (inactive), the remaining parasite growth % (stronger effect = lower value) [2] was 69.7% and the remaining proliferation (% of control), lower = more inhibition [3] was 16.5%. For the same molecule, the parasite growth, % of DMSO control [4] was 22.7%, the parasite growth remaining, % of DMSO control (lower = more inhibition) [7] was 85.4% and the parasite growth, % of control (lower = inhibition) [5] was 40.3%.

In the case of `CC1(C)SCCN(S(=O)(=O)c2ccc(OCC#CCO)cc2)[C@@H]1C(=O)NO`, the max response [1] is reported as 1.92% (inactive), the remaining parasite growth % (stronger effect = lower value) [2] is reported as 107% and the remaining proliferation (% of control), lower = more inhibition [3] is reported as 81.4%. It also gave a parasite growth, % of DMSO control [4] of 65.2%, a parasite growth remaining, % of DMSO control (lower = more inhibition) [7] of 66% and a parasite growth, % of control (lower = inhibition) [5] of 70%.

For `C[C@H](NC(=O)Cc1cc(F)cc(F)c1)C(=O)N[C@@H]1C(=O)N(C)c2ccccc2-c2ccccc21`, the max response [1] was -14.2% (inactive), the remaining parasite growth % (stronger effect = lower value) [2] was 7.69% and the remaining proliferation (% of control), lower = more inhibition [3] was 6.09%. The parasite growth, % of DMSO control [4] was 10.3%, the parasite growth remaining, % of DMSO control (lower = more inhibition) [7] was 12.1% and the parasite growth, % of control (lower = inhibition) [5] was 12.3%.

`CC(C)c1onc(-c2c(Cl)cccc2Cl)c1COc1ccc(/C=C/c2cccc(C(=O)O)c2)c(Cl)c1` gave a remaining parasite growth % (stronger effect = lower value) [2] of 28.5%, an activity, percent of control [6] of 74.9% and a remaining proliferation (% of control), lower = more inhibition [3] of 71.7%.

`CCOc1cc(N2CCC(O)CC2)ccc1Nc1ncc2c(n1)N(C)c1ccccc1C(=O)N2C` gave a remaining parasite growth % (stronger effect = lower value) [2] of 6.85%, an activity, percent of control [6] of 1.46% and a remaining proliferation (% of control), lower = more inhibition [3] of -0.346%. For the same molecule, the parasite growth, % of DMSO control [4] was 4.46%, the parasite growth remaining, % of DMSO control (lower = more inhibition) [7] was 7.18% and the parasite growth, % of control (lower = inhibition) [5] was 5.98%.

`CC[C@@H](C)[C@H](NC(=O)[C@H](CC1CCCCC1)NC(=O)c1ccno1)C(=O)N1CCC2(CCc3ccccc32)CC1` gave a remaining parasite growth % (stronger effect = lower value) [2] of -1.46%, an activity, percent of control [6] of -0.289% and a remaining proliferation (% of control), lower = more inhibition [3] of -0.621%. It also gave a parasite growth, % of DMSO control [4] of 5.26%, a parasite growth remaining, % of DMSO control (lower = more inhibition) [7] of 7.23% and a parasite growth, % of control (lower = inhibition) [5] of 14%.

Work on `O=C1[C@H](Cc2ccc(O)cc2)N2C(=O)CCN(C(=O)NCc3ccccc3)[C@H]2CN1Cc1cccc2ccccc12` yielded a remaining parasite growth % (stronger effect = lower value) [2] of 32.3%, an activity, percent of control [6] of 43.6% and a remaining proliferation (% of control), lower = more inhibition [3] of -0.183%. The parasite growth, % of DMSO control [4] was 5.06%, the parasite growth remaining, % of DMSO control (lower = more inhibition) [7] was 56% and the parasite growth, % of control (lower = inhibition) [5] was 40.6%.

With `COCCNCCCn1c(C(=O)CF)c(-c2ccc(C)cc2)c2c(N)ncnc21` the remaining parasite growth % (stronger effect = lower value) [2] was 72.8%, the activity, percent of control [6] was 77.9% and the remaining proliferation (% of control), lower = more inhibition [3] was 35%. For the same molecule, the parasite growth, % of DMSO control [4] was 39% and the parasite growth, % of control (lower = inhibition) [5] was 36.5%.

`CCN(c1ccccc1)c1cc(NC)[n+](C)c(C)n1` gave a remaining parasite growth % (stronger effect = lower value) [2] of 76.6%, a remaining proliferation (% of control), lower = more inhibition [3] of 38.1% and a parasite growth, % of DMSO control [4] of 47.7%. For the same molecule, the parasite growth remaining, % of DMSO control (lower = more inhibition) [7] was 94.6%.

Work on `Cc1cnc(Nc2ccc(OCCN3CCCC3)cc2)nc1Nc1cccc(S(=O)(=O)NC(C)(C)C)c1` yielded a remaining parasite growth % (stronger effect = lower value) [2] of 1.03%, a remaining proliferation (% of control), lower = more inhibition [3] of 1.48% and a parasite growth, % of DMSO control [4] of 6.36%. For the same molecule, the parasite growth remaining, % of DMSO control (lower = more inhibition) [7] was 25.8% and the parasite growth, % of control (lower = inhibition) [5] was 11%.

Work on `Cc1ccnc(NS(=O)(=O)c2ccc(NC(=O)Nc3ccc(S(=O)(=O)Nc4nccc(C)n4)cc3)cc2)n1` yielded a remaining parasite growth % (stronger effect = lower value) [2] of 12%, a remaining proliferation (% of control), lower = more inhibition [3] of 3.95% and a parasite growth, % of DMSO control [4] of 15.7%. For the same molecule, the parasite growth remaining, % of DMSO control (lower = more inhibition) [7] was 70.2% and the parasite growth, % of control (lower = inhibition) [5] was 26.2%.

For `COc1cc2c(cc1OC)CN(CCc1ccc(NC(=O)c3cccc4c(=O)c5cccc(OC)c5[nH]c34)cc1)CC2`, the remaining parasite growth % (stronger effect = lower value) [2] was -0.733%, the activity, percent of control [6] was 0.466% and the remaining proliferation (% of control), lower = more inhibition [3] was -0.901%. For the same molecule, the parasite growth, % of DMSO control [4] was 5.92%, the parasite growth remaining, % of DMSO control (lower = more inhibition) [7] was 7.47% and the parasite growth, % of control (lower = inhibition) [5] was 10%.

From PubChem BioAssay (NCATS)
